Records with an inconclusive call do not appear. A call without a number means that no potency is given here. Values without a mark were called inactive. The source made the active and inactive calls. Calls come from the whole dose curve; as a rule, active = well fitted cell-killing curve with a large enough effect; inconclusive = small, poorly fitted or top-dose-only effect; inactive = flat fitted curve, though single readings scatter.
Potency is the fitted concentration of half-maximal effect.

The experiment can be described thus: qHTS of pediatric cancer cell lines to identify multiple opportunities for drug repurposing: Primary screen for Rh18 cells (AID 1347102). Note: nearly all actives have a fitted effect of over 65% in size. As to conditions: Rh18 rhabdomyosarcoma viability, CellTiter-Glo luminescence, 48 h; series mostly up to 46 µM. The method in brief:
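Cells (500-1,000/well) rested 5 h, then received compounds for 48 h; metabolically active cells were measured by CellTiter-Glo luminescence. Final concentrations spanned up to 46 µM (MIPE, 11-point) or 0.59 nM-46 µM (NPC, 8-point) in primary screens, 11-point in follow-ups.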
(In general: Quantitative high-throughput screening tests each substance at several concentrations.)
For the compound `NS(=O)(=O)c1cc2c(cc1Cl)NC(CSCc1ccccc1)=NS2(=O)=O`, the Potency result is “inactive”. Take `O=C1NC(=O)[C@@]2(CCOc3ccc(F)cc32)N1`: the Potency entry is “inactive”. The same measure, in the same setting: then `CC[N+](CC)(CC)CCOc1ccc(/C=C/c2ccccc2)cc1`, with 7.5 µM (active); and `Cc1ccc(C(C)C)cc2c(C)ccc1-2`, with “inactive”; and `Cc1c(Cl)cccc1Nc1ccccc1C(=O)O`, with “inactive”. On the same count and under the same terms, then `O=c1cc(CO)occ1O`, with “inactive”. For `C#CCN(C)Cc1ccccc1`, the Potency result is “inactive”.

As to `CN(C)CCOC(C)(c1ccccc1)c1ccccn1` (centres undefined), the Potency result was “inactive”. Same read-out and setting: then `CCCOC(=O)c1ccccc1`, with “inactive”. Still for that read-out and setting: then `CC1=C(CC(=O)O)c2cc(F)ccc2/C1=C\c1ccc(S(C)=O)cc1` (centres undefined), with “inactive”; and `C[C@H](NC(CCc1ccccc1)C(=O)O)C(=O)N1CCC[C@H]1C(=O)O` (some centres undefined), with “inactive”. Still for that read-out and setting: the same measure for `CC(C)C(=O)c1c(C(C)C)nn2ccccc12`: “inactive”; for `C=Cc1c(C)c2cc3[nH]c(cc4nc(cc5nc(cc1[nH]2)C(C)=C5CCC(=O)O)C(CCC(=O)O)=C4C)c(C)c3C=C`: “inactive”. Take `O=C(O)[C@@H]1CSCN1`: the Potency entry was “inactive”. The same measure, in the same setting: then `CC(=O)Nc1ccc(/C=N/NC(N)=S)cc1`, with “inactive”.

For the compound `NC1CCN(c2cccc(Cl)n2)CC1`, the Potency result was “inactive”. On the same count and under the same terms, then `C=CCn1c(=O)n([C@@H]2O[C@H](CO)[C@@H](O)[C@H]2O)c2nc(N)[nH]c(=O)c21`, with “inactive”; and `Cc1cccc(C)c1NC(=O)CN(CC(=O)O)CC(=O)O`, with “inactive”. Regarding `COc1ccc(S(=O)(=O)Nc2nnc(CC(C)C)s2)cc1`, the Potency entry is “inactive”. Same read-out and setting: the same measure for `CC(C)(C)C(=O)NCCCC(=O)O`: “inactive”. In the case of `C[C@@H](O)[C@H](N)C(=O)O`, the Potency result was “inactive”. Still for that read-out and setting: the same measure for `CC(O)CN(CCN(CC(C)O)CC(C)O)CC(C)O` (centres undefined): “inactive”; for `Cc1cccc(Nc2cc(Cl)nc(SCC(=O)O)n2)c1C`: “inactive”. Still for that read-out and setting: then `O=S(=O)(O)c1cc(I)c(O)c2ncccc12`, with “inactive”; and `Cc1ncc(COP(=O)(O)O)c(C=O)c1O`, with “inactive”. Take `Cc1cc(CC(=O)O)n(C)c1C(=O)c1ccc(Cl)cc1`: the Potency entry is “inactive”. On the same count and under the same terms, then `CCC(=O)Nc1ccc(O)cc1`, with “inactive”. The same measure, in the same setting: the same measure for `CN1[C@@H]2CC[C@H]1CC(OC(=O)C(O)c1ccccc1)C2` (some centres undefined): “inactive”. Same read-out and setting: the same measure for `CCCCc1ncc(/C=C(\Cc2cccs2)C(=O)O)n1Cc1ccc(C(=O)O)cc1`: “inactive”; for `NS(=O)(=O)c1cc2c(cc1C(F)(F)F)NC(Cc1ccccc1)NS2(=O)=O` (centres undefined): “inactive”. On to `NC(N)=NCCC[C@H](N)C(=O)O`, for which the activity change, negative = cytotoxic is 15.1% [at 4.84 µM]. For the compound `CN(C)CCCO[C@@H]1[C@H]2OC(C)(C)O[C@H]2O[C@@H]1C(O)CO` (some centres undefined), the Potency entry was “inactive”. Still for that read-out and setting: the same measure for `CC(=O)Oc1c(C)c(C)c2c(c1C)CC[C@@](C)(CCC[C@H](C)CCC[C@H](C)CCCC(C)C)O2`: “inactive”; for `O=c1cc[nH]c(=O)[nH]1`: “inactive”. `Cn1c(=O)c2c(ncn2CC2OCCO2)n(C)c1=O`: the Potency result is “inactive”.

For `N[C@@H](CSSC[C@H](N)C(=O)O)C(=O)O`, the activity change, negative = cytotoxic is 0.304% [at 0.597 µM].

Turning to `COc1cc(C)c(Cc2cnc(N)nc2N)cc1OC`, the Potency result was “inactive”. Same read-out and setting: the same measure for `Nc1ccc(S(=O)(=O)Nc2ccc(Cl)nn2)cc1`: “inactive”; for `O=C1NS(=O)(=O)c2ccccc21`: “inactive”.

Values taken from PubChem BioAssay (NCATS).
